Drawing on PubChem BioAssay (Tox21), this text covers Potency for 38 molecules.

Structures are written as SMILES. Inconclusive results are not listed. A call without a number means that no potency is given here. More than one record can exist for a structure, and the calls need not agree. Activity calls are given as the source filed them. Unless noted, calls come from the whole dose curve; as a rule, active = well fitted curve in the direction sought with a large enough effect in the repeat runs; inconclusive = weak or mixed curves; inactive = no such curve, though single readings can be large; an effect the other way counts as inactive or inconclusive.
Potency is the fitted concentration of half-maximal effect.

Tested on in one assay: not listed separately
The assay is described as follows: qHTS assay to identify small molecule antagonists of the estrogen receptor alpha (ER-alpha) signaling pathway using the BG1 cell line (AID 743080; calls by dose curve;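 note: BG1 cells stimulated with 17beta-estradiol alongside compound; nearly all actives have a fitted effect of over 25% in size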). The note with it: BG1Luc4E2 ERE-luciferase antagonist mode, luminescence; series mostly up to 70.3 µM. The procedure, abridged: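 BG1-Luc-4E2 cells (endogenous full-length ER-alpha, stable 4×ERE-luciferase) were starved 5 days in phenol-red-free medium with 10% charcoal-stripped FBS, plated 24 h, then given compound plus 17beta-estradiol for 21.5 h at 37 C; ONE-Glo luminescence read after 30 min.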
On to `Cc1cc(C(F)(C(F)(F)F)C(F)(F)F)ccc1NC(=O)c1cccc(I)c1C(=O)NC(C)(C)CS(C)(=O)=O`, for which the Potency result was “inactive”.
Same read-out and setting: the same measure for `CCOc1cc(C(C)(C)C)ccc1C1COC(c2c(F)cccc2F)=N1` (stereo not drawn): “inactive”.
The same measure, in the same setting: then `Oc1cc(Cl)c(Cl)c(Cl)c1`, with “inactive”; and `BrCBr`, with “inactive”.
On the same count and under the same terms, then `O=C(O)COc1nc(Cl)c(Cl)cc1Cl`, with “inactive”.
In the case of `CC(C)CCCCCCCOP(=O)(Oc1ccccc1)Oc1ccccc1`, the Potency result was “inactive”.
On to `Oc1c(Cl)c(Cl)cc(Cl)c1Cl`, for which the Potency is 74.8 µM (active).
On the same count and under the same terms, the same measure for `ClC1=C(Cl)[C@]2(Cl)[C@H]3[C@H]([C@H]4C=C[C@H]3C4)[C@@]1(Cl)C2(Cl)Cl`: “inactive”.
On the same count and under the same terms, then `CCCCCCCCCBr`, with “inactive”.
With `Cc1ccc(OP(=O)(Oc2ccccc2)Oc2ccccc2)cc1`, the Potency entry is “inactive”.
For `Clc1ccc(C(c2ccccc2Cl)C(Cl)(Cl)Cl)cc1` (stereo not drawn), the Potency result is “inactive”.
Same read-out and setting: then `Cc1c(Cl)c(=O)oc2cc(OP(=O)(OCCCl)OCCCl)ccc12`, with “inactive”; and `CCOC(=O)OC1=C(c2cc(C)ccc2C)C(=O)NC12CCC(OC)CC2` (stereo not drawn), with “inactive”.
Still for that read-out and setting: the same measure for `Nc1ccc(Sc2ccc(N)cc2)cc1`: “inactive”; for `CN(C)C1CSSSC1`: “inactive”.
On to `COP(=S)(OC)Oc1cc(Cl)c(Br)cc1Cl`, for which the Potency entry is “inactive”.
On the same count and under the same terms, the same measure for `C1CCC2CCCCC2C1` (stereo not drawn): “inactive”; for `Fc1cccc(Cl)c1CCl`: “inactive”.

Tested on in the next assay: not listed separately
Nature of the assay: qHTS assay to identify small molecule antagonists of the estrogen receptor alpha (ER-alpha) signaling pathway using the BG1 cell line - cell viability counter screen (AID 743081).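 Note: compound given together with 17beta-estradiol as the ER stimulus; nearly all actives have a fitted effect of over 45% in size.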 The following applies: BG1Luc4E2 viability, CellTiter-Fluor, 22 h; series mostly up to 70.3 µM.
As for `Cc1cc(C(F)(C(F)(F)F)C(F)(F)F)ccc1NC(=O)c1cccc(I)c1C(=O)NC(C)(C)CS(C)(=O)=O`, the Potency result was “inactive”.
Still for that read-out and setting: the same measure for `CCOc1cc(C(C)(C)C)ccc1C1COC(c2c(F)cccc2F)=N1` (stereo not drawn): “inactive”; for `Nc1ccccc1C(=O)Oc1ccc2ccccc2c1`: “inactive”.
The same measure, in the same setting: then `Nc1ccc(Cc2ccc(N)c(Cl)c2)cc1Cl`, with “inactive”.
For `C[C@]12CC[C@@H]3c4ccc(OC(=O)N(CCCl)CCCl)cc4CC[C@H]3[C@@H]1CC[C@@H]2O`, the Potency entry was “inactive”.
On the same count and under the same terms, the same measure for `Oc1cc(Cl)c(Cl)c(Cl)c1`: “inactive”; for `CC(=O)Nc1ccc2c(c1)Cc1ccccc1-2`: “inactive”.
Consider `BrCBr`, for which the Potency entry was “inactive”.
Consider `O=C(O)COc1nc(Cl)c(Cl)cc1Cl`, for which the Potency result was “inactive”.
Consider `CN(C)C(=S)[S-].CN(C)C(=S)[S-].[Cu+2]`, for which the Potency is 1.49 µM (active).
Same read-out and setting: then `N#CC(Cl)Cl`, with “inactive”; and `CC(C)CCCCCCCOP(=O)(Oc1ccccc1)Oc1ccccc1`, with “inactive”.
On the same count and under the same terms, the same measure for `O=C(CBr)c1ccc(O)cc1`: “inactive”.
Turning to `[CH3][Hg][Cl]`, the Potency is 34.3 µM (active).
For `ClC1=C(Cl)[C@]2(Cl)[C@H]3[C@H]([C@H]4C=C[C@H]3C4)[C@@]1(Cl)C2(Cl)Cl`, the Potency entry is “inactive”.
Turning to `CCCCCCCCCBr`, the Potency entry is “inactive”.
On to `Cc1ccc(OP(=O)(Oc2ccccc2)Oc2ccccc2)cc1`, for which the Potency entry is “inactive”.
For `S=C=Nc1cccc2ccccc12`, the Potency entry is “inactive”.
The same measure, in the same setting: then `Nc1ccccc1C(=O)OC/C=C/c1ccccc1`, with “inactive”.
`c1ccc(Nc2ccc3ccccc3c2)cc1`: the Potency result was “inactive”.
Still for that read-out and setting: the same measure for `Clc1ccc(C(c2ccccc2Cl)C(Cl)(Cl)Cl)cc1` (stereo not drawn): “inactive”; for `CCOC(=O)OC1=C(c2cc(C)ccc2C)C(=O)NC12CCC(OC)CC2` (stereo not drawn): “inactive”.
On the same count and under the same terms, the same measure for `FC(F)(F)c1cccc(C2=CCN(CCc3ccc4ccccc4c3)CC2)c1`: “inactive”; for `c1ccc(OCC2CO2)cc1` (stereo not drawn): “inactive”.
Same read-out and setting: then `CC(C)N1C(=O)N(c2ccccc2)CSC1=NC(C)(C)C`, with “inactive”; and `CCC(C)(C)C(=O)OC1=C(c2ccc(Cl)cc2Cl)C(=O)OC12CCCCC2`, with “inactive”.
Regarding `CN(C)C1CSSSC1`, the Potency entry is “inactive”.
On the same count and under the same terms, then `COP(=S)(OC)Oc1cc(Cl)c(Br)cc1Cl`, with “inactive”.
The same measure, in the same setting: the same measure for `C1CCC2CCCCC2C1` (stereo not drawn): “inactive”; for `O=c1oc2ccccc2c(O)c1Cc1c(O)c2ccccc2oc1=O`: “inactive”.
`Fc1cccc(Cl)c1CCl`: the Potency result is “inactive”.
The same measure, in the same setting: then `COP(=O)(OC)SCn1c(=O)oc2cc(Cl)cnc21`, with “inactive”.

For another assay, the target named is Aromatase (Homo sapiens) (UniProt P11511). Nature of the assay: qHTS assay to identify aromatase inhibitors (AID 743083). Note: nearly all actives have a fitted effect of over 55% in size. The following applies: MCF-7 aro ERE, testosterone-driven ERE luciferase, 24 h; series mostly up to 70.3 µM. (In general: qHTS replaces the single test concentration by a dilution series.)
Sequence of Aromatase (Homo sapiens) (P11511 whole entry, looked up): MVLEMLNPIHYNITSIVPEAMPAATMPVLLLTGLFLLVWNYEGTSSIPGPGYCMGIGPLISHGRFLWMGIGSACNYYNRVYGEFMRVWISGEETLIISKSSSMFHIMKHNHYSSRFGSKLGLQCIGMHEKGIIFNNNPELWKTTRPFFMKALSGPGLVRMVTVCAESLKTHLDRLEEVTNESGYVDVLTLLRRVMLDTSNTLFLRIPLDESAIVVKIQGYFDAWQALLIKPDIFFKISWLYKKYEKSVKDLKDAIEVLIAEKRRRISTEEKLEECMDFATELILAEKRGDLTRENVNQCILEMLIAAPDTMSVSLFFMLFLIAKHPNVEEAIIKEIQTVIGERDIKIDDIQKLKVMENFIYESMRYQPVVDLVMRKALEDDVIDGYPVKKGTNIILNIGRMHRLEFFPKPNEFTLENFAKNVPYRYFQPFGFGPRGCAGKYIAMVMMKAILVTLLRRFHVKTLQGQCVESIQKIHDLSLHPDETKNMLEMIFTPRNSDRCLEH
With `Cc1cc(C(F)(C(F)(F)F)C(F)(F)F)ccc1NC(=O)c1cccc(I)c1C(=O)NC(C)(C)CS(C)(=O)=O`, the Potency entry was “inactive”.
For the molecule `CCOc1cc(C(C)(C)C)ccc1C1COC(c2c(F)cccc2F)=N1` (stereo not drawn), the Potency is 41.6 µM (active).
Still for that read-out and setting: then `Nc1ccccc1C(=O)Oc1ccc2ccccc2c1`, with “inactive”.
Still for that read-out and setting: the same measure for `Nc1ccc(Cc2ccc(N)c(Cl)c2)cc1Cl`: 29.6 µM (active); for `C[C@]12CC[C@@H]3c4ccc(OC(=O)N(CCCl)CCCl)cc4CC[C@H]3[C@@H]1CC[C@@H]2O`: “inactive”; for `O=[N+]([O-])c1c2ccccc2cc2ccccc12`: “inactive”.
Same read-out and setting: then `CC(=O)Nc1ccc2c(c1)Cc1ccccc1-2`, with “inactive”.
In the case of `BrCBr`, the Potency entry is “inactive”.
Regarding `O=C(O)COc1nc(Cl)c(Cl)cc1Cl`, the Potency result is “inactive”.
The same measure, in the same setting: then `CN(C)C(=S)[S-].CN(C)C(=S)[S-].[Cu+2]`, with 1.49 µM (active); and `CC(C)CCCCCCCOP(=O)(Oc1ccccc1)Oc1ccccc1`, with “inactive”.
The same measure, in the same setting: the same measure for `O=C(CBr)c1ccc(O)cc1`: “inactive”; for `[CH3][Hg][Cl]`: 27.2 µM (active).
On the same count and under the same terms, then `ClC1=C(Cl)[C@]2(Cl)[C@H]3[C@H]([C@H]4C=C[C@H]3C4)[C@@]1(Cl)C2(Cl)Cl`, with “inactive”.
With `CCCCCCCCCBr`, the Potency result was “inactive”.
Still for that read-out and setting: then `Cc1ccc(OP(=O)(Oc2ccccc2)Oc2ccccc2)cc1`, with “inactive”.
Same read-out and setting: the same measure for `S=C=Nc1cccc2ccccc12`: 27 µM (active); for `Nc1ccccc1C(=O)OC/C=C/c1ccccc1`: “inactive”.
On the same count and under the same terms, the same measure for `c1ccc(Nc2ccc3ccccc3c2)cc1`: “inactive”; for `Clc1ccc(C(c2ccccc2Cl)C(Cl)(Cl)Cl)cc1` (stereo not drawn): “inactive”.
For `Cc1c(Cl)c(=O)oc2cc(OP(=O)(OCCCl)OCCCl)ccc12`, the Potency entry was “inactive”.
In the case of `[Cd+2].[Cl-].[Cl-]`, the Potency was 54.9 µM (active) and inactive.
For the molecule `CCOC(=O)OC1=C(c2cc(C)ccc2C)C(=O)NC12CCC(OC)CC2` (stereo not drawn), the Potency result is “inactive”.
Still for that read-out and setting: the same measure for `FC(F)(F)c1cccc(C2=CCN(CCc3ccc4ccccc4c3)CC2)c1`: “inactive”; for `c1ccc(OCC2CO2)cc1` (stereo not drawn): “inactive”.
Same read-out and setting: the same measure for `CCC(C)(C)C(=O)OC1=C(c2ccc(Cl)cc2Cl)C(=O)OC12CCCCC2`: “inactive”; for `CN(C)C1CSSSC1`: “inactive”; for `COP(=S)(OC)Oc1cc(Cl)c(Br)cc1Cl`: “inactive”.
On the same count and under the same terms, then `O=C(CCCN1CCC2(CC1)C(=O)NCN2c1ccccc1)c1ccc(F)cc1`, with 29.8 µM (active); and `C1CCC2CCCCC2C1` (stereo not drawn), with “inactive”.
As to `O=c1oc2ccccc2c(O)c1Cc1c(O)c2ccccc2oc1=O`, the Potency result was “inactive”.
Still for that read-out and setting: the same measure for `Fc1cccc(Cl)c1CCl`: “inactive”.
Still for that read-out and setting: then `COP(=O)(OC)SCn1c(=O)oc2cc(Cl)cnc21`, with 19.3 µM (active).
